From PubChem BioAssay (EPA / NIEHS)
Records with an inconclusive call do not appear. Calls of active or inactive are those of the source. Rule for the calls, unless noted: active = hit-call score of the fitted dose curve at least 0.9, where 1 is the maximum; inactive = score below 0.9.

Columns and labels:
[1] = ACEA_ER_80hr: ACEA Biosciences xCELLigence Real-Time Cell Analysis on Estrogen Receptor Agonism for Proliferation (AID 2282667; active = hit-call score of the fitted dose curve at least 0.9, where 1 is the maximum); conditions: T47D proliferation, impedance (xCELLigence), 80 h
Procedure, shortened: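 Real-time electrical impedance tracked growth of the human breast line T47D, with the 80 h post-dosing value used. Dosing spanned eight 1:4 steps down from a 100 uM final top concentration, run in duplicate.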

[2] = APR_HepG2_CellCycleArrest_24hr: Apredica 24-hour HepG2 Assay for Cell Cycle Arrest (AID 2282905); conditions: imaging, actives raise or lower the signal;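 note: cell cycle arrest scored as ratio of 2N to 4N nuclear DNA content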
Procedure, shortened: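 Cell cycle arrest is scored from nuclear DNA content measured by high-content imaging of Hoechst 33342-stained HepG2 cells following 24-hour treatment at ten concentrations up to 200 uM, with DMSO as baseline.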

[3] = APR_HepG2_NuclearSize_24hr: Apredica 24-hour HepG2 Assay for Nuclear Size (AID 2282907); conditions: high-content imaging, actives raise or lower the signal
Procedure, shortened: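 Compounds in DMSO (final 0.5%) were added to human HepG2 hepatoma cells at ten concentrations up to 200 uM for 24 hr. Fixed nuclei were stained with Hoechst 33342, and nuclear diameter was quantified from automated images.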

[4] = APR_HepG2_CellLoss_24hr: Apredica 24-hour HepG2 Assay for Cell Loss (AID 2282908); conditions: high-content imaging;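 for AC50: fit in both directions so a hit may be cell loss or gain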
Procedure, shortened: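 Cell number is quantified by fluorescence imaging of Hoechst 33342-stained nuclei following dosing at 0.39–200 uM in 0.5% DMSO. Curves are fitted in both directions from the DMSO baseline.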

[5] = APR_HepG2_MicrotubuleCSK_24hr: Apredica 24-hour HepG2 Assay for Microtubule CSK Stabilty (AID 2282909); conditions: HepG2 microtubule cytoskeleton imaging, actives raise or lower the signal
Procedure, shortened: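 Steps: dose HepG2 for 24 h (0.39–200 uM, 0.5% DMSO); fix 30 min in 3.7% formaldehyde at room temperature; permeabilize; stain alpha-tubulin 60 min; image microtubule cytoskeleton at 20x. Signal change fitted in both directions relative to DMSO.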

[6] = APR_HepG2_MitoticArrest_24hr: Apredica 24-hour HepG2 Assay for Mitotic Arrest (AID 2282910); conditions: high-content imaging, actives raise or lower the signal
Procedure, shortened: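 Compounds are dosed onto HepG2 cells across ten concentrations up to 200 uM for 24 hr. Cells are then fixed in 3.7% formaldehyde, permeabilised, and labelled for phospho-histone H3 and nuclei; images are scored by cell cycle analysis and fitted bidirectionally relative to DMSO.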

[7] = APR_HepG2_MitoMembPot_24hr: Apredica 24-hour HepG2 Assay for Mitochondrial Membrane Potential (AID 2282911); conditions: imaging, actives raise or lower the signal
Procedure, shortened: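 Cells are dosed for 24 hr across 0.39 to 200 uM with solvent held at 0.5% DMSO. They are then stained with 250 nM MitoTracker Red CMXRos for 30 min, fixed in 3.7% formaldehyde and imaged.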

[8] = APR_HepG2_MitoMass_24hr: Apredica 24-hour HepG2 Assay for Mitochondrial Mass (AID 2282912); conditions: high-content imaging, actives raise or lower the signal
Procedure, shortened: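 The liver line HepG2 was dosed in duplicate across a 0.39–200 uM series, with final DMSO held at 0.5% v/v, and harvested at 24 hr. High-content imaging measured mitochondrial dye staining.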

[9] = APR_HepG2_p53Act_24hr: Apredica 24-hour HepG2 Assay for p53 Activation (AID 2282913); conditions: high-content imaging, actives raise or lower the signal;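 note: p53 protein immunofluorescence averaged per cell in HepG2 with Hoechst nuclei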
Procedure, shortened: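 Human HepG2 liver cells; 24 hr cpd treatment, 0.39–200 uM, 0.5% DMSO final. Fixed in 3.7% formaldehyde, permeabilized with 0.5% Triton X-100, stained with anti-p53/Cy5 plus Hoechst 33342. Six images per well at 20x; gain or loss vs DMSO.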

[10] = APR_HepG2_CellCycleArrest_72hr: Apredica 72-hour HepG2 Assay for Cell Cycle Arrest (AID 2282914); conditions: high-content imaging, actives raise or lower the signal
Procedure, shortened: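 Read-out is Hoechst-stained nuclear DNA content measured by automated fluorescence imaging (20x, six images per well), fitted in both directions relative to DMSO. Human HepG2 liver cells received 0.39–200 uM compound for 72 hr at 0.5% v/v DMSO.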

Measured: AC50

COC(N)=O
inactive: [1]

ClC(Cl)=C(c1ccc(Cl)cc1)c1ccccc1Cl
inactive: [1]

Oc1ccc(I)cc1
inactive: [1]

NNC(N)=S
inactive: [1]

Clc1ccc(Oc2ccccc2)cc1
inactive: [1]

CCOP(=S)(OCC)SCS(=O)(=O)CC
inactive: [1]

COP(=O)(CCC(=O)NCO)OC
inactive: [1]

O=c1[nH]c2ccccc2c(=O)o1
inactive: [1]

CNC(=O)Oc1ccc(N(C)C)c(C)c1
inactive: [1]

CO/N=C(/C(=O)OC)c1ccccc1COc1ccccc1C
inactive: [1]

CCOP(=S)(OCC)SCn1nnc2ccccc2c1=O
inactive: [1]

Cc1ccc(N)cc1N
inactive: all assays above

Nc1ccc(Sc2ccc(N)cc2)cc1
inactive: [1]

N#Cc1cc([N+](=O)[O-])ccc1N
inactive: [1]

CCCCN(CC)C(=O)SCCC
inactive: [1]

c1ccc(OP(Oc2ccccc2)Oc2ccccc2)cc1
inactive: all assays above

Nc1ccc(Cl)cc1
inactive: all assays above

CCOC(=O)c1ccccc1N
inactive: [1]

Cc1c([N+](=O)[O-])cc2c(c1[N+](=O)[O-])C(C)(C)CC2(C)C
inactive: [1]

FC(F)(F)C(F)(C(F)(F)F)C(F)(F)C(F)(F)CC1CO1 (stereo not given)
inactive: [1]

O=S(=O)(F)C(F)(F)C(F)(F)C(F)(F)C(F)(F)C(F)(F)C(F)(F)C(F)(F)C(F)(F)F
inactive: [1]

O=C(O)C(F)(F)OC(F)(F)C(F)(F)OC(F)(F)F
inactive: [1]

Oc1ccccc1Br
inactive: [1]

O=C(O)C(F)(F)C(F)(F)C(=O)O
inactive: [1]

C=C(C)C(=O)OCC1CO1 (stereo not given)
inactive: [1]

c1ccc2c(c1)sc1ccccc12
inactive: [1]

CC1=C(C(=O)Nc2ccccc2)S(=O)(=O)CCO1
active: [1] 0.267 µM

CCCCOCCOP(=O)(OCCOCCCC)OCCOCCCC
active: [1] 10.5 µM

OCC(F)(F)OC(F)(F)C(F)(F)OC(F)(F)CO
active: [1] 20.2 µM

N#Cc1c(-c2ccc(Cl)cc2)[nH]c(C(F)(F)F)c1Br
inactive: [1]

CC(C)CBr
inactive: [1]

C/C(=N\NC(=O)Nc1cc(F)cc(F)c1)c1ncccc1C(=O)O
active: [1] 0.265 µM

COP(N)(=S)OC
inactive: [1]

Cc1cc(C)c(C(=O)P(=O)(c2ccccc2)c2ccccc2)c(C)c1
inactive: [1]

CC1(C)CN=C(NN=C(/C=C/c2ccc(C(F)(F)F)cc2)/C=C/c2ccc(C(F)(F)F)cc2)NC1
active: [1] 0.0563 µM

CCOP(=S)(NC(C)C)Oc1ccccc1C(=O)OC(C)C (stereo not given)
inactive: [1]

COP(=O)(O)OC
inactive: [1]

Cn1[nH]nnc1=S
inactive: [1]

O=[N+]([O-])c1ccccc1
inactive: all assays above

Nc1cc2c3c(c1)C(c1ccccc1)=N[C@@H](NC(=O)c1cccnc1)C(=O)N3CC2
not listed: [9]
inactive: all other assays above

CCCN(CCC)c1c([N+](=O)[O-])cc(C(C)C)cc1[N+](=O)[O-]
active: [2] 49 µM | [4] 32.6 µM | [7] 55.2 µM | [8] 42.9 µM | [9] 52.9 µM | [10] 35.4 µM
inactive: [1] | [3] | [5] | [6]

Cc1ccc(O)cc1C
inactive: [1] | [4] | [6] | [7] | [8] | [9]

c1ccc2c(c1)Nc1ccccc1S2
active: [2] 9.76 µM | [7] 107 µM
inactive: all other assays above

CSC(C)(C)C=NO
not listed: [9]
inactive: all other assays above

CCNc1nc(Cl)nc(NC(C)(C)C)n1
active: [1] 28 µM
not listed: [9]
inactive: all other assays above

O=C(O)C(Cl)Cl
not listed: [9]
inactive: all other assays above

O=P1(N(CCCl)CCCl)NCCCO1 (stereo not given)
active: [1] 3.97 µM
inactive: all other assays above

Cc1cccc(N)c1
inactive: all assays above

CCOC(=O)c1ccccc1C(=O)OCC
inactive: all assays above

COCCOCCO
not listed: [9]
inactive: all other assays above

ClC(Cl)c1ccccc1
not listed: [9]
inactive: all other assays above

[N-]=[N+]=[N-]
inactive: all assays above

Nc1ccc2ccccc2c1
active: [7] 52.5 µM | [10] 88.9 µM
inactive: all other assays above
